From PubChem BioAssay AID1211 (NMMLSC, 2008)
Calls of active or inactive are those of the source. How the calls were made is not given here.

Biological target: Estrogen receptor (Homo sapiens) (UniProt P03372)
Assay: displacement of fluorescent estrogen from ERalpha – cell-based, Cos7 ERalpha-GFP, flow cytometry, primary screen (AID 1211);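 further: 0% = DMSO vehicle wells and 100% = no E2-Alexa633 signal left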
Conditions: fluorescent ligand competition, stronger effect = higher value

Estrogen receptor (Homo sapiens), sequence (P03372 whole entry, looked up): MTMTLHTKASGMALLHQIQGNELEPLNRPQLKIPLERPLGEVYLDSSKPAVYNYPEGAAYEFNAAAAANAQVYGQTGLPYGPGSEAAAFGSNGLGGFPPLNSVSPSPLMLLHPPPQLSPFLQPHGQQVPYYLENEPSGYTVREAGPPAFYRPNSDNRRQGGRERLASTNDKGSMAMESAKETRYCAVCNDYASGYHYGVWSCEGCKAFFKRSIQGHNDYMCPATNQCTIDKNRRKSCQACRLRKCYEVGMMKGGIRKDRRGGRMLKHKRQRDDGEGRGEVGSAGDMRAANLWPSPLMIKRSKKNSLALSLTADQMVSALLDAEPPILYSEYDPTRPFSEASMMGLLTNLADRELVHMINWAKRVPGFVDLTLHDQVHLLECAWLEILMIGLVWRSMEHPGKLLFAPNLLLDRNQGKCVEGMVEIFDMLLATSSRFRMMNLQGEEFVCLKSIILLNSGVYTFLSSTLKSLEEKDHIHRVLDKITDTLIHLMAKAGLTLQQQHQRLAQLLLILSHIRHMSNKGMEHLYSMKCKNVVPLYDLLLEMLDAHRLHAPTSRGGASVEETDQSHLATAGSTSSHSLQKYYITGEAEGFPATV

Row | SMILES | inhibition of ligand binding (at 10 µM) | inhibition of ligand binding (binding inhibition, at 0.1 µM)
1 | O=C(NCc1ccco1)c1cc2cc3ccc(Cl)cc3nc2o1 | 49% (inactive) | 30%
2 | COc1ccc(-c2nc3ccc([N+](=O)[O-])cc3o2)cc1 | 28% (inactive) | 52%
3 | CCn1c(SCC(=O)N2CCOCC2)nc2oc3c(Cl)cc(Cl)cc3c(=O)c2c1=O | 22% (inactive) | 5%
4 | COc1cc2c(cc1O)CC[n+]1cc3c(OC)c(OC)ccc3cc1-2 | 46% (inactive) | 9%
5 | N#Cc1c(NCCN)nc(NCc2ccccc2)c2c1CCN(Cc1ccccc1)C2 | 65% (inactive) | 15%
6 | Cc1cc(C)nc(NC(=O)CSc2nn(C)c(=S)s2)n1 | 23% (inactive) | 34%
7 | CC1(C)CC(=O)C2=C(C1)OC(c1ccc(O)cc1)C(C#N)=C2N (configuration not stated) | 34% (inactive) | 5%
8 | O=C1NCCCC2c3cc(O)c4ccccc4c3OC12N1CCCCC1 (configuration not stated) | 25% (inactive) | 23%
9 | COc1ccc(NC(=O)CSc2nc3ccccc3c3nc4ccccc4n23)cc1 | 23% (inactive) | 31%
10 | Cn1c(-c2ccc(N)cc2)nc2ccccc21 | 23% (inactive) | 15%
11 | COc1cc2c(cc1OC)C(Cc1ccc(O)cc1)NCC2 (configuration not stated) | 26% (inactive) | 32%
12 | COc1ccc2c(c1OC)C(=O)N1N=C(c3ccc(O)cc3)CC21 (configuration not stated) | 0% (inactive) | 30%
13 | COc1ccc2cc3c(N)nn(C(=O)Cc4ccc(Cl)cc4)c3nc2c1 | 18% (inactive) | 16%
14 | O=c1[nH]c(N/N=C/c2ccc(O)cc2)nc2ccccc12 | 23% (inactive) | 37%
15 | CSc1nc2c(c(=O)[nH]1)C(c1cccs1)C1=C(CCCC1=O)N2 (configuration not stated) | 28% (inactive) | 30%
16 | O=S(=O)(NCCc1csc(-c2cccnc2)n1)c1ccc(Cl)s1 | 72% (active) | 35%
